These results are taken from PubChem BioAssay (NCI).

Some test systems named below: NCI-H23 lung; NCI-H226 lung; NCI-H322M lung; HOP-62 NSCLC; NCI-H460 lung; HOP-92 NSCLC; NCI-H522 lung; A549/ATCC NSCLC; 786-0 renal; DU-145 prostate; K-562 leukemia; MALME-3M melanoma; MDA-MB-231 breast; RXF 393 renal; SF-268 CNS; SF-295 CNS; SF-539 CNS; UACC-257 melanoma; M14 melanoma; COLO 205 colon.
What all share (assay): NCI-60 one-dose screen, 48 h (100 = growth as untreated, 0 = no growth, -100 = all killed)
Details in all cases: 10 µM unless noted

SMILES strings stand for the structures. The panel holds about 83,000 compounds, 20% with a hit somewhere; the sample as a whole holds those more often.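 Interpretation: 100, growth as untreated; towards 0, rising growth inhibition; 0, no net growth; 0 to -100, cell death. Compounds scoring below 10 were considered active.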 A number with no mark means an inactive call. Calls of active or inactive are those of the source.

Consider `COc1cc(/C=C\c2cc(/C=C\c3ccc(O)c(OC)c3)n(C(=O)CNc3ccccc3OC)n2)ccc1O`, for which the growth in the test with NCI-H23 lung was 69.7%; with NCI-H226 lung, 86%; in the test with NCI-H322M lung it was 90.5%; with HOP-62 NSCLC, 86.4%; in the test with NCI-H460 lung it was 81.6%; in the test with HOP-92 NSCLC it was 81.8%. For the same compound, the growth in the test with NCI-H522 lung was 21.9%; in the test with A549/ATCC NSCLC it was 83.7%; with 786-0 renal, 97.4%; in the test with DU-145 prostate, 95.3%; in the test on K-562 leukemia, 19.4%; in the test on MALME-3M melanoma, 47.9%. Also, the growth was 87% with MDA-MB-231 breast; 90.2% in the test on RXF 393 renal; 58.9% in the test with SF-268 CNS; 85.1% in the test on SF-295 CNS; 42% in the test with SF-539 CNS; 85.5% in the test on UACC-257 melanoma. Besides, the growth in the test with M14 melanoma was 35.4%.

Turning to `Cc1ccc2oc(=O)cc(C3C(C#N)=C(N)Oc4c3ccc3ccccc43)c2c1` (configuration not stated), the growth was 89.8% in the test on NCI-H23 lung; 87.1% with NCI-H226 lung; 89.2% in the test with NCI-H322M lung; 63.7% in the test with HOP-62 NSCLC; 84.1% in the test with NCI-H460 lung; 87.3% with HOP-92 NSCLC. Further, the growth in the test with NCI-H522 lung is 48.6%; in the test on A549/ATCC NSCLC, 71.1%; in the test with 786-0 renal, 81.3%; in the test on DU-145 prostate it was 96.3%; in the test with MALME-3M melanoma, 95.5%; with MDA-MB-231 breast it was 81.9%. Moreover, the growth was 79.2% with RXF 393 renal; 82.7% with SF-268 CNS; 75.8% in the test with SF-295 CNS; 82.6% in the test on SF-539 CNS; 85.4% in the test on UACC-257 melanoma; 61.5% in the test with M14 melanoma.

Consider `CC1=C[S+](c2ccccc2)c2cccc3cc4ccccc4c1c23` (configuration not stated), for which the growth is 5.3% (active) in the test with NCI-H23 lung; -21.7% (active) in the test with NCI-H226 lung; 21.5% in the test on NCI-H322M lung; -42.6% (active) in the test with HOP-62 NSCLC; -32.6% (active) in the test on NCI-H460 lung; -59.6% (active) in the test on HOP-92 NSCLC. The growth in the test on NCI-H522 lung was -95.7% (active); in the test with A549/ATCC NSCLC, -8.79% (active); with 786-0 renal, -80% (active); in the test with DU-145 prostate, -10.8% (active); with K-562 leukemia, -27.2% (active); in the test on MALME-3M melanoma, -41.2% (active). For the same compound, the growth in the test on MDA-MB-231 breast was -10.4% (active); in the test on SF-268 CNS it was -38.7% (active); with SF-295 CNS it was -0.638% (active); with SF-539 CNS it was -88.2% (active); in the test on UACC-257 melanoma it was -88.8% (active); in the test on M14 melanoma it was -64.4% (active).

On to `N#Cc1c(N)nc(Cl)c(C#N)c1C(=O)c1ccccc1`, for which the growth with NCI-H23 lung is 67%; in the test with NCI-H226 lung, 87.9%; in the test with NCI-H322M lung it was 96.5%; in the test on HOP-62 NSCLC it was 69.4%; with HOP-92 NSCLC, 74.2%; in the test with NCI-H522 lung it was 39.1%. Also, the growth in the test with A549/ATCC NSCLC is 70.9%; in the test with 786-0 renal, 37.8%; in the test on COLO 205 colon, 61.6%; in the test on DU-145 prostate it was 52.1%; in the test on K-562 leukemia, 5.81% (active); in the test with MALME-3M melanoma, 42.3%. In addition, the growth was 26.3% in the test with MDA-MB-231 breast; -2.56% (active) with RXF 393 renal; 38.6% in the test with SF-268 CNS; 56.1% in the test on SF-295 CNS; 15.2% in the test on SF-539 CNS; 69.4% in the test on UACC-257 melanoma. Besides, the growth with M14 melanoma is 35%.

For `COc1ccc(-c2nnc(NC(=O)CN3CCN(c4cc5c(cc4F)c(=O)c(C(=O)O)cn5C4CC4)CC3)s2)cc1OC`, the growth with NCI-H23 lung is 96.3%; in the test with NCI-H226 lung, 87.8%; in the test on NCI-H322M lung it was 98.2%; with HOP-62 NSCLC, 95.6%; in the test with HOP-92 NSCLC it was 106%; in the test with NCI-H522 lung, 89.1%. Besides, the growth is 100% in the test with A549/ATCC NSCLC; 88.1% in the test with 786-0 renal; 104% with COLO 205 colon; 113% with DU-145 prostate; 89.9% in the test on K-562 leukemia; 98.9% with MALME-3M melanoma. Further, the growth in the test with MDA-MB-231 breast was 102%; in the test with RXF 393 renal, 105%; with SF-268 CNS, 97.7%; in the test on SF-295 CNS, 103%; in the test with SF-539 CNS it was 96.8%; in the test on UACC-257 melanoma, 98%. The growth with M14 melanoma is 97.7%.

`CC(C)(CCN=C(N)Nc1ccccn1)c1ccc(C(F)(F)F)cc1`: the growth in the test on NCI-H23 lung is 11.8%; in the test with NCI-H226 lung, 42.4%; with NCI-H322M lung, 45.5%; with HOP-62 NSCLC it was 50.4%; in the test with HOP-92 NSCLC it was -2.94% (active); in the test on NCI-H522 lung, 4.82% (active). The growth in the test with A549/ATCC NSCLC is 31.2%; in the test on 786-0 renal it was 29.2%; in the test on COLO 205 colon, -72.8% (active); in the test with DU-145 prostate it was 52.7%; in the test on K-562 leukemia, -31.2% (active); in the test with MALME-3M melanoma, -49.4% (active). For the same compound, the growth with MDA-MB-231 breast is -14.4% (active); in the test on RXF 393 renal, 26.2%; in the test on SF-268 CNS, 51.2%; in the test with SF-295 CNS, 6.92% (active); with SF-539 CNS it was 53.9%; in the test on UACC-257 melanoma, -7.98% (active). The growth in the test on M14 melanoma is -64.3% (active).
